The entries come from a sample that favours hits as a whole.
ALOX12 inh: blocks human arachidonate 12S-lipoxygenase; P18054; purified 12hLO, xylenol orange hydroperoxide absorbance; Potency, µM (doses to about 108 µM), for the others: at the top dose activity change, negative = inhibition, actives largely listed as inhibitors; 1.1% of 580,000 active; further: potency means the concentration at half of the fitted maximal effect
Target sequence (P18054 whole entry, looked up): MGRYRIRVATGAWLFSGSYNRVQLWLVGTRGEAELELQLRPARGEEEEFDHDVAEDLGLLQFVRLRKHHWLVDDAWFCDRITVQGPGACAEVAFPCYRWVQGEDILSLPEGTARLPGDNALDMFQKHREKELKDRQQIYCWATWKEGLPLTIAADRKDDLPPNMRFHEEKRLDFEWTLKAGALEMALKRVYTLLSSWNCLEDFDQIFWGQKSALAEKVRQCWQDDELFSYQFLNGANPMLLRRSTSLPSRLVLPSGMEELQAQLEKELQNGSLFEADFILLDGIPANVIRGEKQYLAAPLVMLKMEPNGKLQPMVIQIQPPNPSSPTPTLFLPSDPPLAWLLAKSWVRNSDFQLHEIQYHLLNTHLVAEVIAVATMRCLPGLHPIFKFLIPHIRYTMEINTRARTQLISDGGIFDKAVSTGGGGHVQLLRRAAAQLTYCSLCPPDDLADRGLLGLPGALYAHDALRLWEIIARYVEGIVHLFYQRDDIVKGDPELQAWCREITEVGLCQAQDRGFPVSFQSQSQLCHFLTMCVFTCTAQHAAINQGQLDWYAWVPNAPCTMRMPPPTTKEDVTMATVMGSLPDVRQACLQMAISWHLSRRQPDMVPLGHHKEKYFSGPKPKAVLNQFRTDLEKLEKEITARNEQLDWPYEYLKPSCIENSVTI
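Hydroperoxide product was detected by ferrous iron/xylenol orange as the 573 to 405 nm absorbance ratio. Arachidonic acid at 40 uM (final) was turned over for 30 min at room temperature by 150 nM human 12hLO, pH 7.0 Hepes buffer, after 15 min compound preincubation.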
HT1080 IDH1KD tx: HT-1080 IDH1 knockdown cell toxicity (counter line); HT-1080 IDH1 knockdown viability, ATP luminescence, 48 h; Potency, µM (titrated, usually from 46.1 µM), for inactives: at the highest dose activity, negative = toxicity, hits mostly cytotoxic; 2% of 360,000 active; AID 686971;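 further: potency means the concentration at half of the fitted maximal effect; 0% = DMSO wells and -100% = cell-free medium wells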
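% activity derives from luminescence (CellTiter-Glo), normalised to DMSO and no-cell wells. HT-1080-IDH1KD cells, 750/well, had 48 h compound exposure at 37 °C.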
HT1080-NT tox: kills 2HG-producing HT-1080-NT fibrosarcoma cells | HT-1080-NT fibrosarcoma viability, CellTiter-Glo ATP luminescence, 48 h | Potency, µM (highest dose often 46.1 µM), without a hit: at the top dose activity, negative = less viability, usual class: cytotoxic | 1.6% of 360,000 active | AID 686970;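 further: NT is the 2HG producing partner of a matched IDH1 knockdown line; potency means the concentration at half of the fitted maximal effect; 0% = DMSO-treated cells and -100% = media-only wells without cells; nearly all actives have a fitted effect of over 55% in size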
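Luminescent CellTiter-Glo readout after 48 hours of compound exposure at 37 degrees C defined viability of HT-1080-NT cells. Activity was normalized to DMSO wells and cell-free media wells; concentration-response curves were fitted and assigned curve classes.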
IL1B secr inh: blocks inflammasome-driven IL-1 beta release; AID 743279; THP-1 LPS/ATP IL-1B secretion, AlphaLISA, 16 h; stronger effect = lower value; activity change, % at 57.5 µM; 4.7% of 360,000 active; in the data active means activity change below about -50%; inconclusive means mostly about -30% to -49%
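THP-1 cells pretreated 1 hr with compounds (up to 57.5 uM final), then stimulated with LPS (250 ng/mL final) plus ATP (1.25 mM final); secreted IL-1B measured by AlphaLISA after 16 hr, decreased signal indicating inhibition.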
DT40 TDP1 no CPT: qHTS for Inhibitors of human tyrosyl-DNA phosphodiesterase 1 (TDP1): qHTS in cells in absence of CPT; 15% of 420,000 active; DT40 Tdp1-/- hTDP1 cells, no CPT, ATP luminescence, 48 h; AID 686978, 2013; Potency, µM (titrated, usually from 46.2 µM), inactives show top-dose activity change, negative = growth inhibition, usual class: inhibitors; further: potency means the concentration at half of the fitted maximal effect; nearly all actives have a fitted effect of over 55% in size
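Chicken DT40 Tdp1-/- cells stably complemented with human TDP1 were seeded at 400 cells/well with DMSO in place of 20 nM camptothecin. After compound pinning, cells grew at least 48 hr at 37 °C; viability read by CellTiter-Glo luminescence.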
DT40 TDP1 CPT: DT40-hTDP1 cell growth loss with CPT. chicken DT40 Tdp1-/-;hTDP1 cells + 20 nM CPT, ATP luminescence, 48 h. Potency, µM (doses to about 46.2 µM), inactives show at the top dose activity change, negative = growth inhibition, actives largely listed as inhibitors. 12% of 420,000 active; further: potency means the concentration at half of the fitted maximal effect; nearly all actives have a fitted effect of over 55% in size
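Chicken DT40 Tdp1-/- cells complemented with human TDP1, 400 cells/well, exposed to compounds plus 20 nM camptothecin for at least 48 h at 37 C; viability read as ATP content by CellTiter-Glo luminescence.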
An asterisk follows results filed as active; ? = inconclusive; . = no result given; [ ] = dose if it differs, or a comment. Unless noted, the call rests on the fitted dose curve; in most records, active means well fitted curve in the direction sought with a large enough effect; inconclusive means small, poorly fitted or top-dose-only effect, or another doubt; inactive means no such curve, though single readings can be large; an effect the other way counts as inactive or inconclusive. Unless noted, on the % scale 0 is the no-effect control and ±100 the full control effect.

SMILES	ALOX12 inh	HT1080 IDH1KD tx	HT1080-NT tox	IL1B secr inh	DT40 TDP1 no CPT	DT40 TDP1 CPT
Cc1ccc2c(c1)c(=O)c(C(=O)c1ccc3c(c1)OCO3)cn2Cc1cccc(F)c1	3.2%	.	.	.	16.4µM*	?
O=C(Nc1ccc(NC2CCCCC2)cc1)c1nc(Cl)ccc1Cl	-5.6%	.	.	.	.	.
CC(C)N1CCN(C(=O)C2CCN(c3cnn(CC4CC4)c(=O)c3)C2)CC1 (configuration not stated)	16.5%	.	.	.	.	.
O=C(Nc1ccc(Cl)c(Cl)c1)Nc1ccccc1O	29.9%	3.8%	4.0%	-21.1	?	?
Cc1nc(CCN2C(=O)c3ccccc3C2=O)n[nH]1	71.3%	4.6%	9.2%	-3.9	23.1µM*	?
CCCCCCCCN1C(=O)[C@@H](CC(=O)N2CCOCC2)C[C@@]2(C(=O)OC)C1=C[C@H](C(C)(C)C)O[C@@H]2C	-8.2%	.	.	.	.	.
CCc1ccc(NC(=O)c2ccc3c(Cl)c4c(nc3c2)CCCC4)cc1	6.5%	.	.	.	.	.
COc1ccc(-c2csc3ncnc(N4CCN(S(=O)(=O)c5ccc(C(C)=O)cc5)CC4)c23)cc1	-9.4%	?	-25.9%	-74.2*	?	?
CC(=O)Nc1cc(-c2cccc(NS(C)(=O)=O)c2)cn2c(-c3ccccc3)cnc12	?	?	?	-16.0	?	?
C/C(=N\NC(=O)C(O)(c1ccccc1)c1ccccc1)c1ccc(C)o1	1.1%	-17.1%	-17.9%	7.4	18.4µM*	?
Cc1ccc(-c2nc3ccc(C)cn3c2Cc2ccccc2C(F)(F)F)cc1	?	?	?	-27.9	?	29.1µM*
Cc1nc(NC(=O)c2ccco2)sc1C(=O)O	-2.8%	23.1µM*	23.1µM*	19.1	10.3µM*	6.51µM*
COc1ccc(NC(=S)Nc2ccccc2C(F)(F)F)cc1	-28.4%	7.4%	18.1%	13.9	-26.8%	1.0%
COc1ccc(CNC(=O)CCc2c(C)nc3nc(CNC(=O)OC(C)(C)C)nn3c2C)cc1	-6.2%	.	.	.	-27.9%	-8.1%
CCc1ccc(NC(=O)N(CCN2CCOCC2)Cc2ccc3c(c2)CCCN3CC)cc1	-26.8%	?	-8.2%	-16.2	?	?
CN(C)c1ccc(C(=C2c3ccccc3-c3ccccc32)c2ccc(N(C)C)cc2)cc1	.	.	.	.	1.3%	-8.2%
O=C(Nc1ccc2c(c1)OCCO2)c1cccc2nc3ccccc3nc12	-3.1%	-14.0%	-2.4%	?	14.6µM*	23.1µM*
N#CC(C#N)=Cc1c[nH]c(=O)c(C#N)c1Nc1ccccc1	376.0%	0.8%	-3.8%	1.4	0.7%	0.7%
C=CCC1(O)C(=O)N2C(=C1C(=O)N1CCOCC1)c1ccccc1CC2(C)C (configuration not stated)	0.2%	9.5%	3.8%	1.6	16.0%	-17.0%
CC1(C)C2CC=C(/C=N/NC(=S)NCCc3ccccc3)C1C2 (configuration not stated)	44.7µM*	?	?	?	?	?
Cc1ccc2nc(-c3ccccc3)c(Cc3ccccc3C(F)(F)F)n2c1	-1.3%	?	?	-13.0	?	16.4µM*
O=[N+]([O-])c1ccccc1S(=O)(=O)NC1CCCC1	-17.2%	13.8%	23.4%	16.7	-3.3%	0.4%
CCOc1ccc(C2c3c(oc4ccc(C)cc4c3=O)C(=O)N2c2nc(C)c(C)s2)cc1OC (configuration not stated)	?	.	.	.	7.31µM*	?
COc1ccc(C=C2OC(=O)C(C(C)=O)=C2O)cc1	44.7µM*	-8.8%	-3.8%	-9.7	16.4µM*	?
C[C@]1(CO)[C@H]2Cc3sc(NC(=O)C4CCC4)nc3[C@@H](CC(=O)NCCN3CCOCC3)[C@]2(C)CC[C@H]1O	65.8%	.	.	.	.	.
SMILES	ALOX12 inh	HT1080 IDH1KD tx	HT1080-NT tox	IL1B secr inh	DT40 TDP1 no CPT	DT40 TDP1 CPT
C=CC[C@H](CC(=O)NCCO)C(=O)N[C@H](COC(=O)[C@@H](CC=C)CC(=O)OC(C)(C)C)Cc1ccccc1	-1.5%	-5.3%	-1.2%	7.9	?	-18.0%
CCCN(CCC)c1ncnc2c1cnn2-c1ccc(OC)cc1	-10.4%	8.2%	4.3%	-65.4*	?	?
CC1(OC(=O)CCc2ccccc2)C(=O)C=C2C=C(c3ccc(C#N)cc3)N(Cc3ccco3)C=C2C1=O (configuration not stated)	?	11.0%	6.8%	15.4	?	?
Nc1ccc2oc(-c3ccc(-c4ccccc4)cc3)nc2c1	3.3%	.	.	.	.	.
COc1cc(C(C)=O)ccc1OCCN1CCC(Cc2ccccc2)CC1	?	?	-22.7%	-64.3*	?	?
Cc1ccc(NC(=O)c2oc3ccc(S(=O)(=O)N4CCOCC4)cc3c2C)c(C)c1	-1.5%	-9.2%	-0.6%	20.1	?	?
N#CCCn1nc(-c2ccccc2)cc1Nc1ccccc1NC(=O)C(F)(F)F	-0.6%	12.1%	-0.4%	-6.9	-28.0%	-20.3%
COc1ccc(C(=O)CC(=O)C(=O)Nc2c(C)cccc2C)cc1	?	-6.2%	-29.2%	-10.1	9.2µM*	20.6µM*
CC(Oc1ccccc1)C(=O)Nc1ccccc1C(=O)OCc1cc(=O)n2nc(C3CC3)sc2n1 (configuration not stated)	-22.9%	.	.	.	7.31µM*	3.66µM*
Cc1ccc(C)c(N(C)C(=O)c2cc3c(=O)[nH]c4ccc(C)cc4c3s2)c1	-7.7%	6.3%	-4.0%	-3.1	4.11µM*	16.4µM*
Cc1cc(C)c(NS(=O)(=O)c2ccc(N3C(=O)CCS3(=O)=O)cc2C)c(Cl)c1	3.1%	.	.	.	.	.
N#Cc1ccc(CN2CCN(CC(=O)Nc3ccccc3C(=O)NC3CCCC3)CC2)cc1	-23.1%	.	.	.	.	.
CC(=O)c1ccc(NC(=O)c2cn(CCC#N)nc2-c2cccs2)cc1	-3.0%	.	.	.	.	.
CCOc1ccc(-n2ccnc(SCC(=O)NCCc3ccccc3)c2=O)cc1	-3.8%	-11.0%	-12.5%	2.0	?	?
CN1CCN(c2ccc(S(=O)(=O)N3CCCCC3)cc2[N+](=O)[O-])CC1	?	-17.9%	-12.5%	17.5	-6.9%	4.0%
COc1ccc(Nc2nc3cc(-c4ccccc4C)sc3c(=O)n2C)cc1OC	35.5µM*	?	?	?	?	?

From PubChem BioAssay
